Consider 4 compounds from PubChem BioAssay (NCATS).

A short description of test [1]: AP1 Signaling Pathway (AID 357).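 Note: ME-180 reporter cells stimulated with EGF at its EC50 level; % is set by controls: 0 for no effect and ±100 for the full control effect.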 The conditions noted are these: ME-180 AP-1-bla reporter, EGF-induced, beta-lactamase ratio, 5 h. Summed up:
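Cells are seeded overnight, exposed to compound titrations and an EC50 level of EGF for 5 hours at 37 °C, then loaded with CCF4 dye for 2.5 hours. Beta-lactamase activity under the AP-1 element is read as a blue/green ratio.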

The target in test [2] is Cytochrome P450 1A2 (Homo sapiens) (UniProt P05177). Description: p450-cyp1a2 (AID 410; calls by dose curve; note: potency is the fitted concentration of half-maximal effect). The method, boiled down:
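Read-out is luminescence from luciferin produced by CYP1A2 demethylation of Luciferin-ME (100uM, at Km). Detection reagent stopped the 60 min NADPH-dependent reaction; signals were normalized to 57 uM furafylline.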

Test [3] in a line: Stat Signaling Pathway (AID 446).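 Note: ME-180 cervical cancer cells given 40 pM IL-6 alongside compound; SIE-controlled beta-lactamase reporter measured as 460/530 nm FRET emission ratio; % is set by controls: 0 for no effect and ±100 for the full control effect.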 The conditions noted are these: ME-180 (cervical carcinoma) SIE beta-lactamase reporter, IL-6 stimulated, 5 h. Summed up:
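Normalization used AC90 stimulation (300 pM IL-6) and AC90 inhibition (125 nM pan-JAK inhibitor at 40 pM IL-6). The underlying signal is SIE-driven beta-lactamase in ME-180 cells after 5 h IL-6 exposure with compound.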

In test [4] the target is Mitogen-activated protein kinase 10 (Mus musculus) (UniProt Q61831). As to the kind of experiment: JNK3 AlphaScreen Assay (AID 530).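 Note: kinase came from lysate of stimulated human HepG2 cells; signal reports phosphorylation of biotinylated GST-cJun 1-79 at Ser73 with 10 µM ATP; % is set by controls: 0 for no effect and ±100 for the full control effect.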 Summed up: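 Kinase buffer: 20 mM Tris-HCl pH 7.6, 10 mM MgCl2, 1 mM DTT, 0.1 mM Na3VO4, 0.01% Tween-20; ATP 10 uM. Substrate biotin-GST-cJun(1-79), enzyme from activated HepG2 lysates. Detection by Ser73 phospho-antibody AlphaScreen.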
For test [5], the target named is 3',5'-cyclic-AMP phosphodiesterase 4B (Homo sapiens) (UniProt Q07343). As to the kind of experiment: qHTS Assay for Inhibitors of PDE-IV (AID 607; active = well fitted activation curve with a large enough effect in the main read-out, with a control signal flat, not every such curve was filed as active; note: % of control where 0% means no effect). Summed up: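 HEK293 ACTOne cells with CNG channel (1000/well), endogenous PDE4; membrane potential dye, compounds up to 22.9 uM final. Fluorescence Ex 535/Em 590; RO 20-1724 (100 uM final) as reference.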
(In qHTS, concentration-response curves come from the screen itself.)

Test [6] addresses Pyruvate kinase (Leishmania mexicana) (UniProt Q27686). Description: qHTS Validation Assay for Inhibitors of Leishmania Mexicana Pyruvate Kinase (AID 945; active = well fitted curve in the direction sought with a large enough effect; an effect the other way counts as inactive or inconclusive;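 note: 0% = DMSO only neutral control wells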). Summed up:
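Eight-point qHTS titrations in triplicate, data normalized to DMSO neutral control. Reaction: 0.2 nM LmPYK E451W mutant, 0.5 mM PEP, 0.1 mM ADP, 7 mM MgCl2, pH 7.2, one hour at room temperature; luminescent ATP detection.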

The target of test [7] is Alpha-galactosidase A (Homo sapiens) (UniProt P06280). Description: Counterscreen for Glucocerebrosidase Inhibitors: qHTS Assay for Human alpha-Galactosidase at pH 4.5 (AID 992; active = well fitted curve in the direction sought with a large enough effect; an effect the other way counts as inactive or inconclusive; note: 0% is about no effect). The method, boiled down: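 Steps: enzyme (2 nM final), then compound across 0.7 nM to 77 uM, then 80 uM fluorogenic galactopyranoside substrate; incubate 20 min at room temperature; quench at pH 10; measure fluorescence at 365/440 nm.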
A general note: Counterscreens check selectivity or assay interference.

Test [8] deals with alpha-glucosidase (Oryza sativa, rice) (UniProt Q653V4). As to the kind of experiment: Counterscreen for Glucocerebrosidase Inhibitors: qHTS Assay for Rice alpha-Glucosidase at pH 5.0 (AID 997; active = well fitted curve in the direction sought with a large enough effect; an effect the other way counts as inactive or inconclusive;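 note: 0% = full activity with enzyme and -100% = basal without enzyme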). The method, boiled down:
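Endpoint fluorogenic assay at pH 5.0: compounds (0.7 nM to 77 uM) titrated against 4 nM rice enzyme and 400 uM 4-MU-alpha-glucoside for 20 min at room temperature; NaOH/glycine stop, read ex 365/em 440 nm, Hill-fitted AC50.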

Test [9] can be described thus: qHTS Assay for Lipid Storage Modulators (AID 1519; calls by dose curve). The following applies: Drosophila S3 cells, BODIPY lipid droplet/cell ratio, laser cytometry, cells loaded with oleic acid; for activity change, negative = inhibition: at 25.7 µM (top of the series). Summed up: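 Cells seeded at 5,000 per well were treated with compounds over a concentration series and loaded with oleic acid (400 uM, as added). Lipid droplet fluorescence (488 nm excitation, 500-530 nm channel) was read by laser-scanning cytometry and normalized to 20 uM Triacsin C.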

The target of test [10] is Ubiquitin carboxyl-terminal hydrolase 1 (Homo sapiens) (UniProt O94782). As to the kind of experiment: Inhibitors of USP1/UAF1: Pilot qHTS (AID 504865; active = well fitted curve in the direction sought with a large enough effect; an effect the other way counts as inactive or inconclusive;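 note: rhodamine fluorescence freed from ubiquitin-rhodamine substrate followed over time; top concentration of the series differs between compounds; % is set by controls: 0 for no effect and ±100 for the full control effect; nearly all actives have a fitted effect of over 35% in size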). Summed up: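 Enzyme-free wells gave the negative control, while test wells held 1nM USP1/UAF1 preincubated with compound for 15 min at room temperature. Ub-Rho at 150nM final started the reaction, and fluorescence at 480/540 nm was recorded kinetically.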

The target of test [11] is Luciferin 4-monooxygenase (Photinus pyralis) (UniProt P08659). Description: Biochemical firefly luciferase enzyme assay for NPC (AID 624030; active = well fitted curve in the direction sought with a large enough effect; an effect the other way counts as inactive or inconclusive;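 note: purified P. pyralis luciferase at 10 nM with luciferin and ATP substrate; 0% = DMSO and -100% = full luciferase inhibition by PTC124 control; nearly all actives have a fitted effect of over 70% in size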). The method, boiled down:
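Direct inhibition of firefly luciferase enzyme (10 nM final, 50 mM Tris Acetate) assessed by luminescence within 5 minutes. Percent activity scaled between DMSO and PTC124 positive control, with concentration-effect curves classified by fit quality and response.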

The nature of test [12]: NFAT Signaling Pathway (AID 444).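 Note: carbachol stimulus at about its EC50 of 1 µM final; % is set by controls: 0 for no effect and ±100 for the full control effect.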 The following applies: Jurkat NFAT-bla M1, carbachol, beta-lactamase ratio, 5 h. The method, boiled down:
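Read-out: CCF4 FRET ratio (460 nm/530 nm) after 1 h RT dye loading, used for %activity and AC50 from titration series. Cells: Jurkat NFAT-β-lactamase/M1 line, treated with compound plus 1 uM carbachol for 5 h, 37 °C.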

In test [13] the target is Glucocorticoid receptor (Homo sapiens) (UniProt P04150). Description: GR-GFP Redistribution (AID 450;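 active = compounds whose dose series gives a full or clear partial fitted curve of increased nuclear translocation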; note: potency is the fitted concentration of half-maximal effect). The following applies: U2OS GR-GFP nuclear translocation, laser cytometry, 2 h.
Test [14] shares this target. Description: GR-EFC Redistribution (AID 451; calls by dose curve; note: potency is the fitted concentration of half-maximal effect). The following applies: CHO-K1 GR-EFC translocation, beta-gal luminescence, 2 h. The method, boiled down: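 Translocation of GR-ED fusion to nuclear EA restores b-gal, read by luminescence after 1 h room-temperature detection. Engineered CHO-K1 biosensor cells, 1,000/well, exposed 2 h at 37 C to titrations up to 46 uM final.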

In test [15] the target is ATP-dependent 6-phosphofructokinase (Trypanosoma brucei brucei) (UniProt O15648). Description: qHTS Assay to Find Inhibitors of T. brucei phosphofructokinase: hit validation (AID 492961; active = well fitted curve in the direction sought with a large enough effect; an effect the other way counts as inactive or inconclusive). The method, boiled down: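 Measures ADP output of PFK (1.25 nM) at 0.1 mM ATP, 0.5 mM F6P, pH 8.0 TEA buffer with 5 mM MgCl2. No-enzyme wells define full inhibition; uninhibited enzyme wells define zero.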

Test [16] in a line: qHTS profiling for inhibitors of Plasmodium falciparum proliferation (AID 504749; active = well fitted curve in the direction sought with a large enough effect; an effect the other way counts as inactive or inconclusive; note: potency is the fitted concentration of half-maximal effect;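 for activity, negative = inhibition: 0% = DMSO vehicle and full inhibition = artemisinin control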; for all read-outs here: nearly all actives have a fitted effect of over 60% in size). The following applies: P. falciparum in erythrocytes, SYBR Green DNA, 72 h; for activity, negative = inhibition: at 12.8 µM (top of the series). Summed up: (§1)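 In a 72 h erythrocytic culture (37 C, humidified, 5% CO2) at 2.5% hematocrit and 0.3% starting parasitemia, compounds were tested; SYBR Green I in detergent lysis buffer stained parasite DNA overnight.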

Another test has as its system AS120. The test is described as above. The conditions noted are these: P. falciparum in erythrocytes, SYBR Green DNA, 72 h; series mostly up to 28.7 µM. The method, boiled down: as §1
The next test relates to CP238. Described as above. The following applies: P. falciparum in erythrocytes, SYBR Green DNA, 72 h; series mostly up to 12.8 µM. The method, boiled down: as §1
Another test deals with CP265. The description is as above. The conditions noted are these: P. falciparum in erythrocytes, SYBR Green DNA, 72 h; series mostly up to 12.8 µM. Summed up: as §1
For another test, the system named is FAB9. Described as above. The conditions noted are these: P. falciparum in erythrocytes, SYBR Green DNA, 72 h; series mostly up to 12.8 µM. Summed up:
as §1

The mark [17] stands for this setting: measured here: cell count channel max response.
[18] abbreviates: measured here: lipid channel max response.
[19] abbreviates: at 7.69 µM (top of the series) unless noted.

“And” between values parts separate entries of the source, which are not always exact repeats. Equal values may be shown once. Inconclusive results are not listed. The source made the active and inactive calls. Unless noted, calls come from the whole dose curve; as a rule, active = well fitted curve in either direction with a large enough effect (not every such curve was filed as active); inconclusive = small, poorly fitted or top-dose-only effect, or another doubt; inactive = flat fitted curve, though single readings scatter.

Chain of 3',5'-cyclic-AMP phosphodiesterase 4B (Homo sapiens) (Q07343 whole entry, looked up): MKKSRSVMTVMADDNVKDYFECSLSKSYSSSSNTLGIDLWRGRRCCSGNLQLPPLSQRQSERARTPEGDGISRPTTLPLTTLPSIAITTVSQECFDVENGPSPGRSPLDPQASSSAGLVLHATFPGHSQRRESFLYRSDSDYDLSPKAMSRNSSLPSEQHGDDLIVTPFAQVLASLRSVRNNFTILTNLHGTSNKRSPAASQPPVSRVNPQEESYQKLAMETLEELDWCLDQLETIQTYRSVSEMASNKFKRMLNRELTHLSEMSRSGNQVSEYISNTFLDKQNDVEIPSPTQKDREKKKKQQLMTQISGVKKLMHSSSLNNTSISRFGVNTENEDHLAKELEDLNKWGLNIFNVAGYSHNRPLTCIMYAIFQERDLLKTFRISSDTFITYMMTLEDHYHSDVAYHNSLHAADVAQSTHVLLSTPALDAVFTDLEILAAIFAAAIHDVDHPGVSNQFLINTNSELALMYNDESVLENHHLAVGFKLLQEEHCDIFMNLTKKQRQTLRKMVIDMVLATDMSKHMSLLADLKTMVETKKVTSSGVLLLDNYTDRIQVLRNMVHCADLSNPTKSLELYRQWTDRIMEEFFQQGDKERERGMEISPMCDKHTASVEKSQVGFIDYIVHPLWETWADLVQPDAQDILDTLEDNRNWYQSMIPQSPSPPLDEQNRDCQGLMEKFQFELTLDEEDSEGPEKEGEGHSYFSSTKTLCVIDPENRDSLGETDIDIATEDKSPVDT
Chain of Luciferin 4-monooxygenase (Photinus pyralis) (P08659 whole entry, looked up): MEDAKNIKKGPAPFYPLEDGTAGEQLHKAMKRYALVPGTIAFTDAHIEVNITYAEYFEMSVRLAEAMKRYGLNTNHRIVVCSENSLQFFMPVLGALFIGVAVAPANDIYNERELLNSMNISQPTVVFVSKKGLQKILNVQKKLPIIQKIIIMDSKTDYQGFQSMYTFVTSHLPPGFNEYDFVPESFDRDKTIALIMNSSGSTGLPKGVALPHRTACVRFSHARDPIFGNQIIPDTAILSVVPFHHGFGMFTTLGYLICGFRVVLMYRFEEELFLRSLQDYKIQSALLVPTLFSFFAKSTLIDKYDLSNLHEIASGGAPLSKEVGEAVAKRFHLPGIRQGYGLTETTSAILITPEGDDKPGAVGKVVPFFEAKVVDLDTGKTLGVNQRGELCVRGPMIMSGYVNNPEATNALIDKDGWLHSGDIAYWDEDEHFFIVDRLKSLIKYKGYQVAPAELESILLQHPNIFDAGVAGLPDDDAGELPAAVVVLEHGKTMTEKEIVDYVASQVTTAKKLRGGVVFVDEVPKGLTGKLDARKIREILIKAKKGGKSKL
Chain of Glucocorticoid receptor (Homo sapiens) (P04150 whole entry, looked up, the tested form may be a part): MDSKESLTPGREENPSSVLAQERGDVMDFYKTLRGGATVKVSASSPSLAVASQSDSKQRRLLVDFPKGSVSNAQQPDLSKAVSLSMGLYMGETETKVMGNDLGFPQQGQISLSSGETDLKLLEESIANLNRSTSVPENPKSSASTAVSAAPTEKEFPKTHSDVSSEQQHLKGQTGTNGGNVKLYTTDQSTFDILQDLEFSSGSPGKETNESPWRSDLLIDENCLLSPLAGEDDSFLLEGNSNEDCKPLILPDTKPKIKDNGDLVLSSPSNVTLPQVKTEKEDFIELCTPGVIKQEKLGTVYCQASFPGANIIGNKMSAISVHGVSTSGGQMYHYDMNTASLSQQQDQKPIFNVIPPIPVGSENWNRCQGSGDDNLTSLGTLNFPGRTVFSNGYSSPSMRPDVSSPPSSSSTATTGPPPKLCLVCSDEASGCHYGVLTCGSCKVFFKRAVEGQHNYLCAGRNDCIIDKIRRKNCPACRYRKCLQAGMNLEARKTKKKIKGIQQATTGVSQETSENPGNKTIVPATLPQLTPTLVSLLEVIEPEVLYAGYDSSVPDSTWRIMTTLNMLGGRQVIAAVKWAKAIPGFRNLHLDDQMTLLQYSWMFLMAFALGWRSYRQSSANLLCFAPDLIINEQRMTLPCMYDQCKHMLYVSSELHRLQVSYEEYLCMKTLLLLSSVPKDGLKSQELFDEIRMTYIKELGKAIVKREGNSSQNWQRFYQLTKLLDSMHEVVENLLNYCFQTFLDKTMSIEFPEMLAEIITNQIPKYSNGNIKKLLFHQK
Chain of Cytochrome P450 1A2 (Homo sapiens) (P05177 whole entry, looked up): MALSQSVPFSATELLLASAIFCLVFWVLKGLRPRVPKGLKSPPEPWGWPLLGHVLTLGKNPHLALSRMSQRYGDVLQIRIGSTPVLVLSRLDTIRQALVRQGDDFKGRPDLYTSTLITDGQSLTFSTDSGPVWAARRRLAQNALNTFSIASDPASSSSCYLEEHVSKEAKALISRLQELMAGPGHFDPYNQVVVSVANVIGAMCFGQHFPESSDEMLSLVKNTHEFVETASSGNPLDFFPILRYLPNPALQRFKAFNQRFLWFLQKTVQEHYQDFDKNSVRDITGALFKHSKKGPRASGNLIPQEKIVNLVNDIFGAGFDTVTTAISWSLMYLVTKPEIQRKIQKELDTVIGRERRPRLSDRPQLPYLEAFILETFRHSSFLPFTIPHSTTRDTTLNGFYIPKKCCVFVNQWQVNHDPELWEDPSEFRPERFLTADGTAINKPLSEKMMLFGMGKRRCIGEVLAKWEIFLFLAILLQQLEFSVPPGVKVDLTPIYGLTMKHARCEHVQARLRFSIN
Chain of Ubiquitin carboxyl-terminal hydrolase 1 (Homo sapiens) (O94782 whole entry, looked up): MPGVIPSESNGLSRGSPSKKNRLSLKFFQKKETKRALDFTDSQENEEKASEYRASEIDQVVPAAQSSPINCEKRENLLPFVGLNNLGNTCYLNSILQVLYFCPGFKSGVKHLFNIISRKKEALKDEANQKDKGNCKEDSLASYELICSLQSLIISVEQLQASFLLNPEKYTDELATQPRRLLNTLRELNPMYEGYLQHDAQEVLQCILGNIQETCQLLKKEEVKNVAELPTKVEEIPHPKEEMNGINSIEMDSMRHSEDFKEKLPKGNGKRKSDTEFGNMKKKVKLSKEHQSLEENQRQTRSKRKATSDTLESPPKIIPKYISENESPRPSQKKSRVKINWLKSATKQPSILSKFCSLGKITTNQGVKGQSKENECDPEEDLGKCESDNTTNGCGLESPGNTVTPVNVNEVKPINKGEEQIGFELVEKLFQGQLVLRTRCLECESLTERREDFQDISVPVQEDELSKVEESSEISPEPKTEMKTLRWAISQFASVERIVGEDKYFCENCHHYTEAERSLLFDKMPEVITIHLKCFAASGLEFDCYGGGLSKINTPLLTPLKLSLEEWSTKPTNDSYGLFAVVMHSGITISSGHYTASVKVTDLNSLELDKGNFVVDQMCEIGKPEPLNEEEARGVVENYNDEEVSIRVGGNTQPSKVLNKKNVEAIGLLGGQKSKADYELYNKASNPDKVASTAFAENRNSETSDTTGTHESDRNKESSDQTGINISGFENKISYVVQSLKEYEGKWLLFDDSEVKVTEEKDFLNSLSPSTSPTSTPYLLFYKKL
Chain of ATP-dependent 6-phosphofructokinase (Trypanosoma brucei brucei) (O15648 whole entry, looked up): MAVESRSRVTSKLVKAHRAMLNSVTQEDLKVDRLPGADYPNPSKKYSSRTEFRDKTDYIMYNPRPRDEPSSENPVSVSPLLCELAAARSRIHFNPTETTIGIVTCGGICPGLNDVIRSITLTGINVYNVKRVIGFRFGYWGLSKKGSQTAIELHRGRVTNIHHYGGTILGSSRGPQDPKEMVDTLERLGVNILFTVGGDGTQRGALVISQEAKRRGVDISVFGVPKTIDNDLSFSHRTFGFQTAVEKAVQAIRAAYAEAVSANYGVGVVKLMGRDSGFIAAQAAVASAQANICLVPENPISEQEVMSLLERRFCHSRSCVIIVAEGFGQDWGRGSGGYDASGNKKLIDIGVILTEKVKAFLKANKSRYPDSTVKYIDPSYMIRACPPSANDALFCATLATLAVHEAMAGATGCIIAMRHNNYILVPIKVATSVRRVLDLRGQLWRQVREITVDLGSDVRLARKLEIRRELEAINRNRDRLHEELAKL
Chain of Pyruvate kinase (Leishmania mexicana) (Q27686 2-499 E452W): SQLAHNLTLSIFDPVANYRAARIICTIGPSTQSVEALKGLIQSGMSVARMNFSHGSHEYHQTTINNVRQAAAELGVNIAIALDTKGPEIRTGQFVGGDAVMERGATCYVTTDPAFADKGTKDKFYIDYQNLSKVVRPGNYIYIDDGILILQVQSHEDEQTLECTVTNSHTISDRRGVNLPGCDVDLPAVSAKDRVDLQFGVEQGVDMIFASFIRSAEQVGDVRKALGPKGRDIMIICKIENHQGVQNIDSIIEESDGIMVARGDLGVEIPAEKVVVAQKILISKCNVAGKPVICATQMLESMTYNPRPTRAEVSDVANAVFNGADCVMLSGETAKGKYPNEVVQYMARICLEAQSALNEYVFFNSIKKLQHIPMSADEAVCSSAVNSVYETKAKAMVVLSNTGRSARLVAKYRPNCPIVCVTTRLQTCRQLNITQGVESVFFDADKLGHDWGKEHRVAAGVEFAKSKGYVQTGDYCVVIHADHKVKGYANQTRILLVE
Chain of Alpha-galactosidase A (Homo sapiens) (P06280 whole entry, looked up): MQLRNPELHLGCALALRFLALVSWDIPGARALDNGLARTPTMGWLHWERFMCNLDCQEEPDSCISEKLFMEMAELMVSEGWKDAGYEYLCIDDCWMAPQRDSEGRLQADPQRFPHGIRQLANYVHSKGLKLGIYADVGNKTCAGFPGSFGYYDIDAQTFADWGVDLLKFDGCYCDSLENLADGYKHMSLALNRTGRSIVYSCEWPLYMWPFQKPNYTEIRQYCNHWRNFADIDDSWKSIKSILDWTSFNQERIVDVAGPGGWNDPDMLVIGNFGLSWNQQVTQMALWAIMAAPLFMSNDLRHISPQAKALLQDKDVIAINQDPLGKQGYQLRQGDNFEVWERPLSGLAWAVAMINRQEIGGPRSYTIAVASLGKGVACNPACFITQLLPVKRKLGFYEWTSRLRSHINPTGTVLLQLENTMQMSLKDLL

In the case of `CN(C)CCO[C@](C)(c1ccccc1)c1ccccn1`, the activity change, negative = inhibition was 4.7% (inactive) in [1] (at 17.2 µM (top of the series)), 3.93% (inactive) in test [1] (at 38 µM (top of the series)) and 0.849% (inactive) in test [9]. Also, the Potency result in test [2], in test [4], in test [5] and in [10] was “inactive” throughout. For the same compound, the figures for the activity, negative = inhibition in test [3] (at 17.2 µM (top of the series)) and in test [3] (at 38 µM (top of the series)) were -3.9% (inactive) and 8.94% (inactive), respectively. The compound was called inactive in test [6], in test [7], in test [8] and in test [11]. Also, the values for the max response in [9] (setting [17]) and in test [9] (setting [18]) were 16.6% and 17.9%, respectively.

Consider `CCCN[C@@H](C)C(=O)Nc1c(C)csc1C(=O)OC`, for which the activity change, negative = inhibition was 8.34% [at 17.2 µM] (inactive) in [1] (setting [19]), -13.1% [at 17.2 µM] (inactive) in [12] (setting [19]) and -2.12% (inactive) in test [9]. Further, the Potency in test [2] is 12.6 µM (active); in test [13], > 20.6 µM (inactive); in test [14], > 20.6 µM (inactive). In addition, the activity, negative = inhibition in [3] (setting [19]) was -0.411% [at 17.2 µM] (inactive); in [16] (parasite line A), 6.61% (inactive); in test [16] (parasite line B) it was 16.5% (inactive). For the same compound, the Potency entry (in [4]; in test [5]; with AS120; in the test on CP238; in the test with CP265; with FAB9) was “inactive” in each case. Moreover, the values for the max response in test [9] (setting [17]) and in test [9] (setting [18]) were -6.57% and -14.2%, respectively. Further, the outcome in test [15] and in [11] was inactive.

Regarding `C[C@]12CCC3c4ccc(O)cc4CCC3[C@@H]1CCC2=O` (stereo not given in full), the activity change, negative = inhibition in test [1] (at 17.2 µM (top of the series)) was 0.112% (inactive); in test [1] (at 38 µM (top of the series)), -3.57% (inactive); in [12] (at 17.2 µM (top of the series)) it was -16.8% (inactive); in test [12] (at 38 µM (top of the series)), -2.29% (inactive); in [9], -0.972% (inactive). Further, the activity, negative = inhibition in test [3] (at 17.2 µM (top of the series)) is -9.06% (inactive); in test [3] (at 38 µM (top of the series)), -20.6% (inactive). The Potency entry in [4], in test [5] and in test [10] was “inactive” throughout. Further, the results for the max response in [9] (setting [17]) and in test [9] (setting [18]) were -7.49% and -8.59%, respectively.

Regarding `CCN(CC)CCC[C@H](C)Nc1ccnc2cc(Cl)ccc12`, the activity change, negative = inhibition in test [1] (at 17.2 µM (top of the series)) was 13.4% (inactive); in test [1] (at 38 µM (top of the series)), 1.88% (inactive); in test [12] (at 17.2 µM (top of the series)), -9.2% (inactive); in test [12] (at 38 µM (top of the series)), -24.9% (inactive); in test [9], -0.708% (inactive). For the same compound, the activity, negative = inhibition is 3.07% (inactive) in [3] (at 17.2 µM (top of the series)) and 15.2% (inactive) in [3] (at 38 µM (top of the series)). For the same compound, the Potency in [13] was > 46 µM (inactive) and > 20.6 µM (inactive); in test [14], > 46 µM (inactive) and > 20.6 µM (inactive); in test [16] (parasite line A), 0.158 µM (active); in [16] (parasite line B) it was 0.316 µM (active); in the test with AS120 it was 11.2 µM (active); in the test with CP238 it was 10 µM (active). For the same compound, the Potency with FAB9 was 0.141 µM (active). The Potency result in [4], in test [5] and in [10] was “inactive” throughout. The compound was called inactive in [6], in test [7], in [8], in test [15] and in test [11]. Moreover, the max response in [9] (setting [17]) is -15.4%; in test [9] (setting [18]), -16%.
